# Data published in the supplement of paper PMC7261846.
# ± gives the uncertainty stated by the source.
# Test system: Candida albicans SNY425 biofilm
# Experiment: biofilm OD600 with compound plus antifungal (OD600 (absorbance)); higher = more biofilm remaining
# [1] = assay detail: disruption of 24-h mature biofilm (compound + antifungal for a second 24 h)
# [2] = assay detail: sustained inhibition (compound + antifungal during 90-min adherence and 24-h growth)
SMILES,biofilm OD600 [1],biofilm OD600 [2]
Cc1cccc(C)c1OCC(=O)N[C@@H](Cc1ccccc1)[C@@H](O)C[C@H](Cc1ccccc1)NC(=O)[C@H](C(C)C)N1CCCNC1=O [lopinavir] + OC(Cn1cncn1)(Cn1cncn1)c1ccc(F)cc1F [fluconazole] (first compound 12.5 µM),0.246 ± 0.01,0.141 ± 0.021
CCOC(=O)[C@H](CCc1ccccc1)N[C@@H](C)C(=O)N1CCC[C@H]1C(=O)O [Enalapril] + C[C@@H]1[C@H](O)[C@@H](C)/C=C/C=C/C=C/C=C/C=C/C=C/C=C/[C@H](O[C@@H]2O[C@H](C)[C@@H](O)[C@H](N)[C@@H]2O)C[C@@H]2O[C@](O)(C[C@@H](O)C[C@@H](O)[C@H](O)CC[C@@H](O)C[C@@H](O)CC(=O)O[C@H]1C)C[C@H](O)[C@H]2C(=O)O [amphotericin B] (first compound 12.5 µM),0.279 ± 0.0057,0.197 ± 0.023
NCCCC[C@H](N[C@@H](CCc1ccccc1)C(=O)O)C(=O)N1CCC[C@H]1C(=O)O [Lisinopril] + C[C@@H]1[C@H](O)[C@@H](C)/C=C/C=C/C=C/C=C/C=C/C=C/C=C/[C@H](O[C@@H]2O[C@H](C)[C@@H](O)[C@H](N)[C@@H]2O)C[C@@H]2O[C@](O)(C[C@@H](O)C[C@@H](O)[C@H](O)CC[C@@H](O)C[C@@H](O)CC(=O)O[C@H]1C)C[C@H](O)[C@H]2C(=O)O [amphotericin B] (first compound 12.5 µM),0.27 ± 0.012,0.173 ± 0.014
O=C(O)CNC(=O)C(CS)Cc1ccccc1 (racemic) [DL-Thiorphan] + C[C@@H]1[C@H](O)[C@@H](C)/C=C/C=C/C=C/C=C/C=C/C=C/C=C/[C@H](O[C@@H]2O[C@H](C)[C@@H](O)[C@H](N)[C@@H]2O)C[C@@H]2O[C@](O)(C[C@@H](O)C[C@@H](O)[C@H](O)CC[C@@H](O)C[C@@H](O)CC(=O)O[C@H]1C)C[C@H](O)[C@H]2C(=O)O [amphotericin B] (first compound 12.5 µM),0.264 ± 0.0083,0.164 ± 0.012
